Laboratory results from PubChem BioAssay (NCATS).
Records with an inconclusive call do not appear. The source made the active and inactive calls. Calls follow the shape of the dose curve; as a rule, active = well fitted curve in the direction sought with a large enough effect; inconclusive = small, poorly fitted or top-dose-only effect, or another doubt; inactive = no such curve, though single readings can be large; an effect the other way counts as inactive or inconclusive.

Legend:
[1] = qHTS of pediatric cancer cell lines to identify multiple opportunities for drug repurposing: Primary screen for TC32 cells (AID 1347089); also: nearly all actives have a fitted effect of over 60% in size; also: potency is read from the fitted curve at half-maximal effect
In short: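 Luminescent ATP read-out (CellTiter-Glo) of metabolically active TC32 cells after 48 h exposure. Concentration-response curves came from 11-point (MIPE, 0.78 nM–46 µM) or 8-point (NPC, 0.59 nM–46 µM) primary titrations; follow-up used 11 points.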

[2] = qHTS of pediatric cancer cell lines to identify multiple opportunities for drug repurposing: Primary screen for SJ-GBM2 cells (AID 1347091); also: potency is read from the fitted curve at half-maximal effect
In short: (§1)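 Viability measured as metabolically active cells via CellTiter-Glo luminescence following 48 hours of compound exposure, 11-point dilutions in confirmatory testing. 500-1,000 cells/well plated 5 hours before dosing; controls were DMSO and 2.3 µM bortezomib.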

[3] = qHTS of pediatric cancer cell lines to identify multiple opportunities for drug repurposing: Primary screen for A673 cells (AID 1347092); also: nearly all actives have a fitted effect of over 45% in size; also: potency is read from the fitted curve at half-maximal effect
In short: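 Cell viability of A673 measured by CellTiter-Glo ATP luminescence after 48 hours compound exposure. Dilution series spanned 0.78 nM to 46 µM (MIPE, 11-point) or 0.59 nM to 46 µM (NPC, 8-point); bortezomib 2.3 uM positive control.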

[4] = qHTS of pediatric cancer cell lines to identify multiple opportunities for drug repurposing: Primary screen for SK-N-MC cells (AID 1347093); also: potency is read from the fitted curve at half-maximal effect
In short: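 Metabolically active cells were quantified by ATP-dependent luminescence (CellTiter-Glo, 15 min at room temperature) following 48 h treatment. Cells had been plated at 500-1,000 per well and settled for 5 h beforehand.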

[5] = qHTS of pediatric cancer cell lines to identify multiple opportunities for drug repurposing: Primary screen for BT-37 cells (AID 1347094); also: potency is read from the fitted curve at half-maximal effect
In short: (§2)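 Cells seeded at 500-1,000 cells/well in growth media, rested 5 hours at 37 degrees C, 5% CO2, then dosed; MIPE compounds at 11-point (from 0.78 nM) and NPC at 8-point (from 0.59 nM) final concentrations. Viability by CellTiter-Glo luminescence after 48 hours.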

[6] = qHTS of pediatric cancer cell lines to identify multiple opportunities for drug repurposing: Primary screen for NB-EBc1 cells (AID 1347095); also: potency is read from the fitted curve at half-maximal effect
In short: as §2

[7] = qHTS of pediatric cancer cell lines to identify multiple opportunities for drug repurposing: Primary screen for U-2 OS cells (AID 1347096); also: nearly all actives have a fitted effect of over 50% in size; also: potency is read from the fitted curve at half-maximal effect
In short: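 Viability after 48 h compound treatment at 37C, 500-1,000 cells/well, read as ATP luminescence with CellTiter-Glo. Primary screens used 11-point (MIPE, 0.78 nM-46 µM) or 8-point (NPC, 0.59 nM-46 µM) final concentrations; follow-up screens used 11-point dilutions.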

[8] = qHTS of pediatric cancer cell lines to identify multiple opportunities for drug repurposing: Primary screen for Saos-2 cells (AID 1347097); also: nearly all actives have a fitted effect of over 40% in size; also: potency is read from the fitted curve at half-maximal effect
In short: as §2

[9] = qHTS of pediatric cancer cell lines to identify multiple opportunities for drug repurposing: Primary screen for SK-N-SH cells (AID 1347098); also: nearly all actives have a fitted effect of over 65% in size; also: potency is read from the fitted curve at half-maximal effect
In short: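 Cells (500-1,000/well) rested 5 h, then received compounds for 48 h; metabolically active cells were measured by CellTiter-Glo luminescence. Final concentrations spanned up to 46 µM (MIPE, 11-point) or 0.59 nM-46 µM (NPC, 8-point) in primary screens, 11-point in follow-ups.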

[10] = qHTS of pediatric cancer cell lines to identify multiple opportunities for drug repurposing: Primary screen for DAOY cells (AID 1347090); also: series mostly up to about 46 µM; nearly all actives have a fitted effect of over 55% in size
In short: as §1

Measured: Potency

COc1ccc(-c2ccc3ncc4c(c3c2)n(-c2ccc(N3CCNCC3)c(C(F)(F)F)c2)c(=O)n4C)cn1
active: [1] 0.0165 µM | [2] 0.0132 µM | [3] 0.372 µM | [4] 0.0037 µM | [5] 0.0306 µM | [6] 0.0148 µM | [7] 7.43 µM | [8] 0.418 µM | [9] 0.0857 µM

CC1(C)OC2CC3C4CC(F)C5=CC(=O)C=CC5(C)C4C(O)CC3(C)[C@]2(C(=O)CO)O1 (stereo not given in full)
not listed: [10]
inactive: all other assays above

C=C[C@@H]1CN2CCC1C[C@@H]2C(O)c1ccnc2ccc(OC)cc12 (stereo not given in full)
not listed: [6] | [10]
inactive: all other assays above

CC1CNc2c(cccc2S(=O)(=O)N[C@@H](CCCN=C(N)N)C(=O)N2CC[C@@H](C)C[C@@H]2C(=O)O)C1 (stereo not given in full)
inactive: [1] | [7]
active: [2] 18.7 µM | [3] 5.9 µM | [4] 6.62 µM | [5] 10.9 µM | [6] 6.62 µM | [9] 8.57 µM

CNC1[C@H](O)C(O[C@@H]2C(O)C(O[C@H]3O[C@H]([C@@H](C)NC)CC[C@H]3N)[C@@H](N)C[C@H]2N)OC[C@]1(C)O (stereo not given in full)
not listed: [6] | [10]
inactive: all other assays above

COc1ccc(Cn2ccc3ccc(C(=O)NO)cc32)cc1
inactive: [1] | [2] | [8]
active: [3] 14.8 µM | [4] 5.9 µM | [6] 8.33 µM | [9] 21.5 µM

Nc1ncnc2c1c(-c1cccc(OCc3ccccc3)c1)cn2C1CC(CN2CCC2)C1 (stereo not given)
inactive: [10] | [5] | [7]
active: [1] 9.3 µM | [8] 3.32 µM

Cc1cccc(-c2[nH]c(C(C)(C)C)nc2-c2ccc3c(c2)OCO3)n1
active: [1] 8.29 µM | [2] 4.69 µM | [3] 4.69 µM | [4] 2.96 µM | [5] 6.11 µM | [8] 0.418 µM | [9] 30.4 µM

O=C(Nc1cccc2c(=O)cc(-c3nn[nH]n3)oc12)c1ccc(OCCCCc2ccccc2)cc1
inactive: [1] | [10] | [7]

CCC(=O)N1CCN(c2ccc(-n3c(=O)ccc4cnc5ccc(-c6cnc7ccccc7c6)cc5c43)cc2C(F)(F)F)CC1
active: [1] 0.0739 µM | [2] 0.0187 µM | [3] 0.0118 µM | [4] 0.0053 µM | [5] 0.0217 µM | [6] 0.0662 µM

CN1CCC(COc2cnc(-c3cccc(Cn4nc(-c5cccc(C#N)c5)ccc4=O)c3)nc2)CC1
active: [2] 0.0083 µM | [3] 0.148 µM | [4] 0.148 µM | [9] 24.1 µM
inactive: [1] | [5] | [7] | [8]

Nc1nc(Cl)nc2c1ncn2[C@@H]1O[C@H](CO)[C@@H](O)[C@H]1F
inactive: [7]
active: [1] 0.0234 µM | [2] 0.001 µM | [3] 0.0296 µM | [4] 0.001 µM | [5] 0.0485 µM | [6] 0.001 µM

OC[C@H]1O[C@@H](O[C@H]2[C@@H](O)[C@@](O)(CO)O[C@@H]2CO)[C@H](O)[C@@H](O)[C@@H]1O
not listed: [6] | [10]
inactive: all other assays above

CC(C)C[C@@H](C(=O)N[C@H](C(=O)OC1CCCC1)c1ccccc1)[C@H](O)C(=O)NO
active: [2] 20.9 µM | [3] 14.8 µM | [4] 18.7 µM | [5] 24.3 µM | [8] 16.6 µM
inactive: [1] | [7]

O=C(Nc1ncc(SCCN2CCCC2)s1)[C@]1(c2ccc(S(=O)(=O)C3CC3)cc2)C[C@@H]1C1CCCCC1
active: [2] 23.5 µM | [3] 18.7 µM | [4] 20.9 µM | [5] 30.6 µM | [7] 23.5 µM | [8] 33.2 µM
inactive: [1] | [9]

Cc1ccc(NC(=O)c2cccc(N(C)C)c2)cc1NC(=O)c1ccc(O)cc1
active: [1] 13.1 µM | [3] 0.148 µM | [4] 0.187 µM | [5] 3.85 µM | [6] 11.8 µM | [9] 15.2 µM
inactive: [2]

COc1c(C)cnc(Cn2cnc3c(Cl)nc(N)nc32)c1C
active: [1] 1.17 µM | [2] 0.296 µM | [3] 0.235 µM | [4] 0.132 µM | [6] 0.118 µM | [9] 0.341 µM
inactive: [8]

COc1ccc(-c2oc3c(CC=C(C)C)c(O)cc(O)c3c(=O)c2O)cc1
active: [2] 18.7 µM | [3] 18.7 µM | [4] 9.35 µM | [6] 18.7 µM | [8] 23.5 µM
inactive: [1] | [5] | [7]
